Bioassay records (PubChem BioAssay)
GLP1R cytotox – cytotoxicity in counter-screen for GLP-1R inverse agonists; HEK293 cAMP-luciferase reporter cells, luminescence, 24 h; 0.13% of 410,000 active; Potency, µM (top dose mostly 38.3 µM), inactives show at the highest dose activity change, negative = inhibition, hits mostly inhibitors;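 further: loss of luciferase light is scored as toxicity; on the % scale 0 is the no-effect control and ±100 the full control effect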
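Quantitative HTS format, 1536 wells, 200 cells/uL seeded. Compounds: 23 nL, 24 h, 37 °C. Detection: luciferase reagent, luminescence at 12 min RT; decreased signal taken as cytotoxic.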
GLP1R ag – activates the human GLP-1 receptor; HEK293 GLP-1R CRE-luciferase, luminescence, 4-6 h; cells express a hypersensitive GLP-1R form; Potency, µM (titrated, usually from 45.6 µM), for inactives: at the top dose activation, actives largely listed as activators; 0.007% of 380,000 active; further: % of control where 0% means no effect
Target sequence (P43220 whole entry, looked up): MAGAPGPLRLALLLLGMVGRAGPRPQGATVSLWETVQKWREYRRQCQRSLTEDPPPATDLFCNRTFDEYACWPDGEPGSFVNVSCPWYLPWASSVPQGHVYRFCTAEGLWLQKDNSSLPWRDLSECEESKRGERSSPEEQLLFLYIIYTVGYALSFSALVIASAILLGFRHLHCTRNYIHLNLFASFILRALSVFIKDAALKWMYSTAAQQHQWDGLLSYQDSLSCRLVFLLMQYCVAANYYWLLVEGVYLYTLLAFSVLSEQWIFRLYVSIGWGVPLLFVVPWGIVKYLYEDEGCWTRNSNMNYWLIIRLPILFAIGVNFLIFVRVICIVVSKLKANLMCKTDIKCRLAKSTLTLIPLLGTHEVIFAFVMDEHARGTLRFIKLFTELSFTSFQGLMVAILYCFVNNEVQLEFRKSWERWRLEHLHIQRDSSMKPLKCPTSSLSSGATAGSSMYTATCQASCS
RGS4 inhibitor – inhibitors of human regulator of G protein signaling 4; Transcreener GDP fluorescence polarization, RGS4-accelerated GTP hydrolysis; Potency, µM (series often up to 114 µM), for inactives: top-dose activity change, negative = inhibition, actives largely listed as inhibitors; 0.039% of 390,000 active; AID 504845; further: on the % scale 0 is the no-effect control and ±100 the full control effect; nearly all actives have a fitted effect of over 75% in size
Target sequence (P49798 whole entry, looked up): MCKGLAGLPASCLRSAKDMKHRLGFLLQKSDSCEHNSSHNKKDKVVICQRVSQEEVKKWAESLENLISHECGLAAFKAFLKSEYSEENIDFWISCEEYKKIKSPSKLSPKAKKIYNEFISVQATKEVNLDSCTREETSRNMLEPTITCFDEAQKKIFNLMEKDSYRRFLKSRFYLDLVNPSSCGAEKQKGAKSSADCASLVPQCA
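MLSMR compounds (23 nl, pin-transferred) preincubated 10 min at room temperature with a 500nM (2x) first reagent, then RGS4 at 900nM (2x) plus Transcreener GDP mix added; fluorescence polarization (620/688 nm) read before and after 90 min at 30 °C.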
GLP1R inv ag – inverse agonists of human GLP-1 receptor. P43220. AID 624417. Potency, µM (top dose mostly 38.3 µM), for the others: at the top dose activity change, negative = inhibition, most hits filed as inhibitors. 1.6% of 410,000 active. HEK293 GLP-1R CRE-luciferase, luminescence, 24 h; GLP-1R form is constitutively active; further: on the % scale 0 is the no-effect control and ±100 the full control effect; nearly all actives have a fitted effect of over 55% in size
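Stable HEK293 clone (constitutively active GLP-1R + cAMP-response luciferase); 200 cells/uL plated, 12 h pre-culture, compound 24 hr, 37 deg C/5% CO2; detection reagent 12 min RT; luminescence.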
KAT2A inh – blocks human GCN5L2 histone acetyltransferase; GCN5L2 HAT assay, ThioGlo1 CoA-SH fluorescence; Q92830; Potency, µM (titrated, usually from 58.9 µM), for inactives: at the top dose activity change, negative = inhibition, actives largely listed as inhibitors; 0.21% of 390,000 active; further: on the % scale 0 is the no-effect control and ±100 the full control effect
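Free CoA generated was detected with ThioGlo1 (50uM) fluorescence at Ex340nm/Em540nm, read immediately and after 20 min at room temperature. Enzyme, 20 nM in HEPES pH 7.5 buffer, saw compounds 15 min before adding 75uM H3(1-25) peptide and 70uM acetyl-CoA.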
PTHR1 ag – activates the human parathyroid hormone receptor PTHR1; Potency, µM (series often up to 115 µM), for inactives: at the top dose activation, usual class: activators; AID 743266; 0.075% of 410,000 active; HEK293 GP2 PTHR1 cells, GloSensor cAMP luminescence, 1 h; further: nearly all actives have a fitted effect of over 55% in size
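HEK-293-derived GP2 cells expressing PTHR1 and a GloSensor cAMP reporter, 3,000/well, plated overnight, given luciferin plus IBMX (each 0.5 mM as added) for 1 h at 37 °C, then compound for 1 h at 37 °C. Luminescence was read after 15 min at room temperature.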
Active calls of the source: *; i = inactive; ? = inconclusive; nt = no result given; ! = repeats disagree; [ ] = another dose, or the depositor's remark. Shown are actives, neighbours in structure and some others; about 1.8% of the full set was active somewhere. The call rests on the fitted dose curve; in most records, active means well fitted curve in the direction sought with a large enough effect; inconclusive means small, poorly fitted or top-dose-only effect, or another doubt; inactive means no such curve, though single readings can be large; an effect the other way counts as inactive or inconclusive. Potency means the concentration at half of the fitted maximal effect.

SMILES	GLP1R cytotox	GLP1R ag	RGS4 inhibitor	GLP1R inv ag	KAT2A inh	PTHR1 ag
O=S(=O)(c1ccccc1)N(Cc1nc(-c2ccccc2)no1)C1CCCCC1	5%	7%	-24%	6.3µM*	-16%	-9%
CCN(C(=O)CN1C(=O)NC2(CCC(C)CC2)C1=O)C1CCCCC1 (stereo not given)	1%	-5%	nt	11%	nt	-11%
Brc1ccc2c(c1)C(C1=NCCN1)c1ccccc1CS2 (stereo not given)	-6%	-3%	20%	1.4µM*	0%	20%
CSc1ccccc1C(=O)N(C)C(c1ccccc1)c1ccccc1	-3%	5%	-18%	8.9µM*	-2%	-25%
CC12CCC(C(=O)N3CCc4ccccc43)(CC1=O)C2(C)C (stereo not given)	-3%	0%	11%[11.4 µM]	13µM*	-3%	-4%
O=C(COC(=O)Cc1ccc(S(=O)(=O)N2CCOCC2)s1)Nc1ccc(OC(F)F)cc1	20%	4%	-22%	5%	-12%	3%
CC(C)Oc1ccc(C2c3c(oc4ccccc4c3=O)C(=O)N2CCCN2CCOCC2)cc1 (stereo not given)	4%	8%	-17%	5%	4%	12%[57.5 µM]
CC(C)C(=O)NC(c1cccc([N+](=O)[O-])c1)c1ccc2cccnc2c1O (stereo not given)	2.5µM*	-14%	0%	?	-2%	i
COc1cc(-c2nc(-c3cccc(Cl)c3)c(-c3ccccc3)[nH]2)cc(OC)c1OC	?	nt	2%	3.5µM*	2%	-25%
Cc1ccc(S(=O)(=O)N(CC(=O)NCc2ccc(F)cc2)C(=O)N2CCN(C)CC2)cc1	-6%	5%	2%	-12%	-2%	-14%
Cn1c(Oc2ccc(Cl)cc2)c(C=O)c2ccccc21	5%	-2%	9%	?	-2%	i
CCOc1ccc(NC(=O)CN(C)C(=O)CCCOc2ccc(Cl)c(C)c2)cc1OCC	-18%	-2%	-8%	?	-25%	i
Cc1ccc(C)c(OCc2cc(C(=O)NC3CCOC(C)(C)C3)no2)c1 (stereo not given)	9%	0%	19%	7%	0%	-66%
O=C1c2cccc3c2[C@@H](CCC3)CN1[C@@H]1CN2CCC1CC2	nt	-5%	nt	nt	-1%	nt
Cc1ccccc1Cn1c(=O)c2c(nc3n2CCCN3Cc2ccccc2)n(C)c1=O	15%	6%	1%	3.2µM*	nt	-92%[57.5 µM]
COc1cc(OC)c(NC2c3ccccc3C(=O)N2c2cc(C)ccn2)cc1Cl (stereo not given)	-11%	-2%	17%	6%	-2%	i
Fc1ccc(Oc2nc(-c3ccccn3)nc3ccccc23)cc1	?	12%	-22%	2.8µM*	-4%	-2%
Cc1cc(C)n(CC(O)Cn2c3ccc(Br)cc3c3cc(Br)ccc32)c(=O)n1 (stereo not given)	5%	-4%	-20%	11µM*	-5%[0.501 µM]	i
CCC(C)N(C(=O)COC(=O)c1ccc(N)c([N+](=O)[O-])c1)C1CCS(=O)(=O)C1 (stereo not given)	-26%	7%	nt	11%	nt	i
COc1ccc(CCNc2ncnc3c2c(-c2ccccc2)cn3-c2cccc(Cl)c2)cc1OC	-7%	nt	-3%	10µM*	1%	-19%
CC(C)CC(O)(CC(C)C)C(=O)NNc1ccccc1	-15%	-8%	5%	5.6µM*	-3%	i
COCc1c(C(=O)NCc2ccccc2CN2CCCC2)oc2ccccc12	3%	-9%	-13%	10µM*	0%	-11%
CCOC(=O)C1CCN(C(=O)CC(C)c2ccccc2)CC1 (stereo not given)	2%	5%	-45%[56.9 µM]	?	nt	17%[57.5 µM]
COCC(=O)Oc1cc(-c2ccc(C)cc2C)c(OC(=O)COC)c(-c2ccc(C)cc2C)c1	-17%	1%	nt	2.5µM*	nt	-57%
C=C(CC[C@@H](C)[C@H]1CCC2[C@]1(C)CC[C@]13C[C@@]14CCC(OC(=O)/C=C/c1ccc(O)c(OC)c1)C(C)(C)[C@@H]4CC[C@@]23C)C(C)C (stereo not given in full)	nt	-3%	nt	nt	-17%	nt
SMILES	GLP1R cytotox	GLP1R ag	RGS4 inhibitor	GLP1R inv ag	KAT2A inh	PTHR1 ag
O=C(N/N=C1/CCCc2ccccc21)c1cc([N+](=O)[O-])cc([N+](=O)[O-])c1	nt	nt	nt	nt	-8%	nt
Cc1cc(C)c(CSc2ncc(-c3ccc([N+](=O)[O-])cc3)[nH]2)c(C)c1	-13%	-36%	20%[11.4 µM]	8.9µM*	?	-13%
Cn1c(C=O)c(C#CC(C)(C)O)c2ccccc21	-9%	8%	10%	-17%	-16%	-19%
C=C[C@@H]1c2ccccc2N(S(=O)(=O)c2ccc(C)cc2)[C@H](c2ccccc2)C1(C#N)C#N	-9%	-1%	-9%	3.5µM*	-20%	i
COc1cc(NC(=O)c2cc(C)nc3c2c(C)nn3-c2ccccc2Cl)cc(OC)c1	-3%	-7%	-8%	13µM*	-12%	-44%
Cc1ccc(C(=O)N(c2ccccc2)C2CC(C)N(C(=O)c3ccco3)c3ccccc32)cc1 (stereo not given)	-9%	-1%	-5%	10µM*	-1%	-12%[57.5 µM]
C=C[C@@]1(C)CC(=O)[C@]2(O)[C@@]3(C)[C@@H](O)CCC(C)(C)[C@@H]3[C@H](OC(C)=O)[C@H](O)[C@@]2(C)O1	-11%	7.9µM*	11%	167%	nt	?
O=[N+]([O-])c1cc(S(=O)(=O)C(F)(F)F)ccc1N1CCN(c2ccccc2)CC1	-25%	?	-10%	5µM*	-8%	-20%
COc1ccc2c(c1)CC/C2=N\OC(=O)c1ccccc1OC	10µM*	11%	-22%	42%	-3%	-24%
CCC(C)(C)c1ccc(Oc2ccc(N)cc2)cc1	-1%	7%	4%	2.8µM*	-10%	i
CC(C)Oc1ccc(CNC(=O)CN2C(=O)c3cccnc3Oc3ccc(Cl)cc32)cc1	-20%	nt	33%	?	-11%	-2%
CC1(C)c2ccccc2N2CC(=O)N[C@@]21/C=C/C=C/c1ccccc1	-9%	-2%	-12%	3.5µM*	-3%	-28%
COc1ccc(-c2cc([C@H]3[C@@H]4C=CCC[C@@]4(C)C(=O)N3Cc3ccccc3)ccc2F)cc1	4%	6%	12%	10µM*	-7%	-46%
COc1cccc(CN(C)C(c2ccccc2)c2ccccc2)c1OC	27%	2%	9%	?	-7%	-15%
OCC1(Cc2ccccc2)CCCN(Cc2cn[nH]c2-c2ccccc2)C1 (stereo not given)	0%	4%	6%	?	-5%	?
